Source: PubChem (Broad Institute)
BL2 CD40 inh – CD40 pathway inhibition in BL2 cells; BL2 NF-kB luciferase reporter, CD40L-induced, 4 h; inhibition, % at 10 µM; 83,000 compounds, 0.94% hits; AID 1053188;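 active = mean inhibition of at least 50% with a set share of replicates also reaching that level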
Hits are given with their value; i = inactive; [ ] = dose if it differs, or a comment. Only a selection was taken, and hits are over-represented in it overall.

SMILES	BL2 CD40 inh
CCCC#Cc1ccc([C@H]2[C@H](CO)N3C(=O)CN(C(=O)Nc4cccc(F)c4)C[C@@H]23)cc1	i
COc1cccc2sc(N3CCN(C(=O)c4ccc([N+](=O)[O-])o4)CC3)nc12	76
CC(=O)N(C)C[C@H]1Oc2c(NC(=O)NC(C)C)cccc2C(=O)N(C)C[C@@H]1C	i
COc1ccc(S(=O)(=O)Nc2ccc3c(c2)C(=O)N([C@@H](C)CO)C[C@@H](C)[C@H](CN(C)Cc2ccc(C(F)(F)F)cc2)OCCCC[C@H](C)O3)cc1	i
O=C(OC1CCOC1=O)c1ccccc1C(=O)c1ccc(Cl)c([N+](=O)[O-])c1 (configuration not stated)	78
O=C(c1cnccn1)N1CC(=O)N2[C@H](CO)[C@@H](c3ccc(C#CC4CCCC4)cc3)[C@@H]2C1	i
C[C@H](CO)N1C[C@H](C)[C@H](CN(C)CC2CCCCC2)Oc2c(NC(=O)Nc3ccc4c(c3)OCO4)cccc2C1=O	i
N#C[C@H]1[C@H](c2ccccc2C2=CCCC2)[C@H](CO)N1C(=O)NC1CCCCC1	i
COc1cc(N2C(=O)C=CC2=O)ccc1N1C(=O)C=CC1=O	108.8
O=C(COC(=O)c1ccccc1[N+](=O)[O-])NC(=O)c1ccccc1	i
C[C@@H]1CN(C)C(=O)Cc2cc(N)ccc2O[C@@H]1CN(C)C	i
O=C(Cc1ccccc1)N1C[C@H]2[C@@H](c3ccccc31)[C@@H](CO)N2C(=O)C1CC1	i
CC(=O)Nc1ccc2c(c1)C(=O)N(C)C[C@@H](C)[C@@H](CN(C)C(=O)NC(C)C)O2	i
COc1ccc2c3c([nH]c2c1)[C@H](CO)N(C(=O)Nc1ccc(F)cc1)CC31CN(Cc2cc(F)ccc2F)C1	56[25 µM]
Cn1c(SC/C=C/c2ccccc2)nnc1-c1cccnc1	i
O=C(Nc1ccccc1F)N1[C@@H]2CNC[C@H]1C2c1ccc(-c2cccnc2)cc1 (some centres not stated)	i
NCC(O)COCCC12CC3CC(CC(C3)C1)C2 (configuration not stated)	i
COc1cccc(NC(=O)/C=C/c2ccc(Cl)cc2)c1	i
CNc1ccc(C(=O)c2ccccc2C(=O)O)cc1[N+](=O)[O-]	i
CC(=O)Nc1cccc2c1O[C@@H](CN(C)C(=O)OC(C)(C)C)[C@@H](C)CN(C)C2=O	i
COc1ccccc1NC(=O)N1[C@@H]2CNC[C@H]1[C@@H]2c1ccc(-c2ccc(C#N)cc2)cc1	i
CCOc1ccc2c(ccc(/C=C/c3cc(C)c4cccnc4c3O)[n+]2C)c1	78.6
O=C(C[C@@H]1CC[C@@H]2[C@H](COC[C@@H](O)CN2C(=O)Nc2cccc(F)c2)O1)NCCCN1CCOCC1	i
C/C=C/c1ccc([C@@H]2[C@@H](CO)N(C(C)=O)[C@@H]2CNC(=O)CC2CC2)cc1	i
c1ccc2nc(-c3nc4ccccc4[nH]3)ccc2c1	78
SMILES	BL2 CD40 inh
COc1ccc(S(=O)(=O)Nc2ccc3c(c2)C(=O)N([C@@H](C)CO)C[C@@H](C)[C@@H](CN(C)Cc2ccc(C(F)(F)F)cc2)OCCCC[C@@H](C)O3)cc1	57[25 µM]
CC(=O)N1[C@H](CNC(=O)CN2CCOCC2)[C@@H](c2ccccc2)[C@@H]1CO	i
C[C@@H]1CN([C@H](C)CO)C(=O)c2ccccc2-c2ccccc2CO[C@H]1CN(C)C(=O)Nc1ccc(F)cc1	i
CN1CCN(C(CNS(=O)(=O)c2ccc(Br)cc2)c2ccc3c(c2)OCO3)CC1 (configuration not stated)	i
C[C@@H]1CN([C@H](C)CO)C(=O)c2cc(NC(=O)CCC(F)(F)F)ccc2O[C@H]1CN(C)Cc1ccc(Oc2ccccc2)cc1	i
COc1cccc(NC(=O)N2CC(=O)N3[C@H](C2)[C@H](c2ccc(C#CCC4CCCC4)cc2)[C@@H]3CO)c1	i
O=S(=O)(c1cccc2cccnc12)N1CCN(c2ccccc2)CC1	i
O=S(=O)(c1cccc2cnccc12)N1CCNCC1	53[25 µM]
CC(C)OC(=O)c1cn(Cc2c(F)cccc2F)c2sc(-c3ccc(NC(=O)C(C)C)cc3)c(CN(C)Cc3ccccc3)c2c1=O	54.2[25 µM]
COc1ccc(C(=O)Nc2nnc(S(=O)(=O)Cc3ccccc3)s2)cc1	i
O=C(C[C@H]1CC[C@H](NC(=O)Nc2cc(F)ccc2F)[C@@H](CO)O1)NCc1ccccn1	i
CC(=O)N1[C@@H]2c3ccc(-c4ccc(F)cc4)c(=O)n3C[C@@H]2[C@@H](CO)[C@@H]1C(=O)N(C)C	i
CC(C)NC(=O)Nc1ccc2c(c1)CC(=O)N(C)C[C@H](C)[C@@H](CN(C)C(=O)NC(C)C)O2	i
N#C[C@@H]1[C@H](c2ccc(C3=CCCC3)cc2)[C@@H](CO)N1C(=O)c1cccc(F)c1	i
CN1C(=O)c2cc(NC(=O)C3CCCC3)ccc2OC[C@@H]2O[C@H](CC(=O)NCc3ccccc3F)CC[C@@H]21	i
CN1c2ccc(-c3cccc(C#N)c3)cc2[C@H]2[C@H](CCN2C(=O)C2CCC2)[C@H]1CO	i
O=C(c1ccco1)N1CCN(S(=O)(=O)c2ccc3c(c2)CCN3C(=O)C2CCC2)CC1	i
CCOC(=O)c1c(C)nc(C)c(C(=O)OCC)c1-c1cccc([N+](=O)[O-])c1	i
Cc1ccc2nc(C(F)(F)F)c(C#N)c(N)c2c1	108
COc1ccc(-c2ccccc2[C@@H]2[C@H](C#N)N(C(=O)c3cccnc3)[C@H]2CO)cc1	i
CCOC(=O)c1c(C)c(C(=O)N2CCN(c3ccccc3)CC2)c(C)n1C	i
O=C(C[C@H]1C[C@@H]2c3cc(NC(=O)c4cccnc4)ccc3O[C@@H]2[C@@H](CO)O1)NC1CCCC1	i
O=C(Nc1ccccc1Cl)N1[C@H](CO)[C@@H]2c3ccccc3NC[C@@H]21	i
CC1(C(=O)Nc2ccccc2Br)CCN1C(=O)Cc1ccc(Cl)cc1Cl (configuration not stated)	i
C[C@@H]1CN([C@H](C)CO)C(=O)c2c(c3ccccc3n2C)-c2ccccc2CO[C@H]1CN(C)C(=O)c1cc(Cl)cc(Cl)c1	51[25 µM]
SMILES	BL2 CD40 inh
CC(C)NC(=O)N(C)C[C@H]1Oc2ccc(NS(C)(=O)=O)cc2CC(=O)N(C)C[C@H]1C	i
CC(=O)Nc1ccc2c(c1)C(=O)N(C)C[C@@H](C)[C@H](CN(C)C)O2	i
CN1C(=O)c2cc(NC(=O)Cc3cccs3)ccc2OC[C@H]2O[C@H](CC(=O)NCC3CC3)CC[C@H]21	i
N#C[C@H]1[C@@H](c2ccccc2C2=CCCCC2)[C@@H](CO)N1C(=O)Cc1ccncc1	i
O=C(O)c1ccc([N+](=O)[O-])cc1	i
Cc1c(C(=O)OCC(=O)NC(=O)NC2CCCCC2)cccc1[N+](=O)[O-]	i
CC(=O)N(C)c1ccc(C=C2C=Cc3ccccc32)cc1	72
O=C(C[C@H]1CC[C@@H](NC(=O)c2ccc(F)cc2)[C@H](CO)O1)NCCc1ccccc1	i
N#C[C@@H]1[C@H](c2ccc(-c3ccccc3F)cc2)[C@H](CO)N1C(=O)Cc1ccccc1	i
Cc1ccc2nc(N(CCCN(C)C)C(=O)CS(=O)(=O)c3ccccc3)sc2c1	i
